Assay [1] can be described thus: A CellTox Green Cytotoxicity Assay to monitor cytotoxicity in HEK293 cells - 16 hour (AID 1224888). Further: nearly all actives have a fitted effect of over 35% in size. In outline:
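HEK293 cells, 600/well, were preincubated 5 hours and then exposed to compounds at 37 C for up to 40 hours. A cell-impermeant cyanine dye staining dead-cell DNA was read by fluorescence at 0, 8, 16, 24, 32 and 40 h time points.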

Assay [2] is described as follows: A CellTox Green Cytotoxicity Assay to monitor cytotoxicity in HepG2 cells - 8 hour (AID 1224890). Further: nearly all actives have a fitted effect of over 45% in size. An outline of the steps: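 HepG2 cells, 600/well, preincubated 5 h with CellTox Green dye, then exposed to Tox21 compounds in DMSO at 37 C for up to 40 h. Dead-cell DNA fluorescence read at the indicated time point.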
Assay [3] can be described thus: qHTS assay to identify small molecule antagonists of the androgen receptor (AR) signaling pathway using the MDA cell line in the presence of 0.5 nM R1881 - cell viability counter screen (AID 1259242). Further: nearly all actives have a fitted effect of over 45% in size. Further: potency means the concentration at half of the fitted maximal effect. An outline of the steps:
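MDA-kb2 cells (MMTV-luciferase, AR/GR responsive) were treated with compounds plus 0.5 nM R1881 (final) for 16 hr at 37C, 0% CO2. Viability was then read in the same wells as live-cell protease fluorescence (CellTiter-Fluor, 30 min).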

A short description of assay [4]: qHTS assay to identify small molecule HDAC inhibitors (AID 1259364). Further: top concentration of the series differs between compounds; nearly all actives have a fitted effect of over 45% in size. In outline:
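Wild-type HCT-116 cells, plated overnight at 37 C, exposed to compounds 2 hr at 37 C; luminogenic HDAC-Glo substrate then added 30 min at room temperature. Luminescence reports relative endogenous class I/II HDAC activity.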

The nature of assay [5]: qHTS assay to identify small molecule HDAC inhibitors - cell viability counter screen (AID 1259365). Further: series mostly up to about 92 µM; nearly all actives have a fitted effect of over 50% in size. An outline of the steps:
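To flag cytotoxic hits, 1,500 wild-type HCT-116 cells per well, plated the day before, receive test compounds for 2hr at 37 C before CellTiter-Glo reagent and a luminescence read.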

Assay [6] can be described thus: qHTS assay to identify small molecule agonists of the sonic hedgehog signaling (Shh) pathway - cell viability counter screen (AID 1259366). Further: nearly all actives have a fitted effect of over 50% in size. Further: potency means the concentration at half of the fitted maximal effect. In outline: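 Fluorescence from CellTiter-Fluor reports live cells in this counter screen. NIH/3T3-derived Gli1-Luc reporter cells receive test compounds for 24hr at 37C; reagent goes in at 23hr.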
Assay [7] can be described thus: qHTS assay to identify small molecule agonists of the sonic hedgehog signaling (Shh) pathway (AID 1259368; calls by dose curve;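 further: NIH/3T3-derived 3T3Gli1-Luc cells carrying a stable Gli1-driven firefly luciferase reporter; series mostly up to about 92 µM; nearly all actives have a fitted effect of over 15% in size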). An outline of the steps: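 NIH/3T3-derived 3T3Gli1-Luc cells with stably integrated Gli1-driven firefly luciferase, 2,000 cells/well, compounds added after 4 hr. Incubated 24 hr at 37C, 5% CO2; luminescence read after 30 min with luciferase reagent at room temperature.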

Assay [8] addresses Estrogen receptor beta (Homo sapiens) (UniProt Q92731). Nature of the assay: qHTS assay to identify small molecule agonists of the estrogen receptor beta (ER-beta) signaling pathway (AID 1259377; active means well fitted activation curve with a large enough effect in the signal ratio in the repeat runs, not every such curve was filed as active; the % refers to the signal ratio). An outline of the steps: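 Screening used GripTite ER-beta-UAS-bla cells held in 2% charcoal-stripped FBS medium. After overnight (16 hr) compound incubation at 37C, beta-lactamase activity was detected with a FRET substrate by fluorescence.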

Assay [9] is described as follows: qHTS assay to identify small molecule agonists of the androgen receptor (AR) signaling pathway in the presence of an antagonist - cell viability counter screen (AID 1259379). Further: nearly all actives have a fitted effect of over 25% in size. Further: potency means the concentration at half of the fitted maximal effect. An outline of the steps: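 MDA-kb2 cells (MMTV-luciferase, AR/GR), 3,000/well, 5 h attachment, then 3.0 µM nilutamide (final) and compounds at 15 concentrations. Viability by CellTiter-Fluor fluorescence after 16 h at 37 °C, 0% CO2, in the reporter wells.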

The target of assay [10] is Androgen receptor (Homo sapiens) (UniProt P10275). Nature of the assay: qHTS assay to identify small molecule agonists of the androgen receptor (AR) signaling pathway in the presence of an antagonist (AID 1259381; calls by dose curve; further: nearly all actives have a fitted effect of over 15% in size; further: potency means the concentration at half of the fitted maximal effect). In outline:
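MDA-kb2 cells carrying MMTV-luciferase (AR/GR responsive), 3,000 cells/well, co-treated with 3.0 uM nilutamide final. Compounds at 15 concentrations, 16 hr at 37C without CO2. Luciferase luminescence read after 30 min with ONE-Glo.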

Assay [11] in a line: qHTS RealTime-Glo MT Cell Viability Assay in HepG2 cells - 0 hour (AID 1224889). Further: nearly all actives have a fitted effect of over 50% in size. In outline:
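Luminescence read-out: viable HepG2 cells reduce a prosubstrate to a NanoLuc substrate, giving a signal proportional to live cell number. Reads taken at 0, 8, 16, 24, 32 and 40 h of compound exposure at 37 C.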

Assay [12] in a line: qHTS assay to identify small molecule antagonists of the sonic hedgehog signaling (Shh) pathway - cell viability counter screen (AID 1259367). Further: nearly all actives have a fitted effect of over 55% in size. Further: potency means the concentration at half of the fitted maximal effect. An outline of the steps: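 Cells: 3T3 Gli1-Luc, 2,000/well, 4 hr pre-incubation. Compounds in DMSO, then conditioned medium. Incubation 24 hr, 37C, 5% CO2. CellTiter-Fluor at 23 hr, 1 hr, fluorescence.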
The nature of assay [13]: qHTS assay to identify small molecule antagonists of the sonic hedgehog signaling (Shh) pathway (AID 1259369; calls by dose curve; further: nearly all actives have a fitted effect of over 45% in size; further: potency means the concentration at half of the fitted maximal effect). In outline: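 NIH/3T3-derived Gli1-Luc reporter cells plated 4 h, dosed with compound, then stimulated with conditioned medium for 24 h at 37 C. Firefly luciferase luminescence read after 30 min with detection reagent at room temperature.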
In assay [14] the target is Estrogen receptor beta (Homo sapiens) (UniProt Q92731). Nature of the assay: qHTS assay to identify small molecule antagonists of the estrogen receptor beta (ER-beta) signaling pathway (AID 1259378; active means well fitted inhibition curve with a large enough effect in the signal ratio in the repeat runs, not every such curve was filed as active; the % refers to the signal ratio; further: potency means the concentration at half of the fitted maximal effect). An outline of the steps: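 Antagonist mode: compounds added to beta-lactamase reporter HEK293T ER-beta-UAS cells stimulated with E2 (1nM final), 16 hr at 37C. LiveBLAzer B/G FRET substrate, 2 hours room temperature, fluorescence read-out.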

Assay [15] is described as follows: qHTS assay to identify small molecule agonists of the estrogen receptor beta (ER-beta) signaling pathway - cell viability counter screen (AID 1259380). Further: nearly all actives have a fitted effect of over 30% in size. Further: potency means the concentration at half of the fitted maximal effect. An outline of the steps:
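ER-beta-UAS-bla HEK293T cells in medium with 2% charcoal-stripped FBS, pre-incubated 6 hr, then treated 16 hr at 37C. Cytotoxicity read in the same wells by CellTiter-Glo luminescence after 30 min at room temperature.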

A short description of assay [16]: qHTS assay to identify small molecule antagonists of the estrogen receptor alpha (ER-alpha) signaling pathway using the BG1 cell line in the presence of 0.1 nM 17-beta-estradiol - cell viability counter screen (AID 1259241). Further: nearly all actives have a fitted effect of over 40% in size. In outline: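 CellTiter-Fluor read (30 min, 37C) on ER-alpha/ERE-luc VM7Luc4E2 cells; 22 hr compound treatment; agonist 0.1 nM E2 final; same-well multiplex.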

Assay [17] is described as follows: qHTS assay to identify small molecule phospholipidosis (PLD) inducers (AID 1259344; active means well fitted curve in the direction sought with a large enough effect; an effect the other way counts as inactive or inconclusive). In outline:
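Phospholipidosis is scored by imaging LipidTOX-stained pits in HepG2 cells exposed to compound for 24 h at 37 C; pit counts and integrated intensities per well and per cell serve as outputs.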

The target of assay [18] is Estrogen receptor (Homo sapiens) (UniProt P03372). Nature of the assay: qHTS assay to identify small molecule antagonists of the estrogen receptor alpha (ER-alpha) signaling pathway using the BG1 cell line in the presence of 0.1 nM 17-beta-estradiol (AID 1259244). Further: nearly all actives have a fitted effect of over 50% in size. Further: potency means the concentration at half of the fitted maximal effect. An outline of the steps: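 VM7Luc4E2 cells (endogenous full-length ER-alpha, 4×ERE-luciferase), kept 5 days in phenol red-free, charcoal-stripped FBS medium; 4,000 cells/well. Compounds added with 0.1 nM (final) 17beta-estradiol, 22 hr at 37C; luminescence read with ONE-Glo after 30 min.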

In assay [19] the target is Androgen receptor (Homo sapiens) (UniProt P10275). Nature of the assay: qHTS assay to identify small molecule antagonists of the androgen receptor (AR) signaling pathway using the MDA cell line in the presence of 0.5 nM R1881 (AID 1259243). An outline of the steps: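 MDA-kb2 cells (MMTV-luciferase, responsive to AR and GR) at 3,000/well, rested 5 h at 37C, 0% CO2, then given compounds plus 0.5 nM R1881 (final) for 16 hr. Luciferase read with ONE-Glo after 30 min at room temperature.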

This passage reports Potency and outcome results from PubChem BioAssay (Tox21).

Each structure is given as a SMILES string. Unmarked numbers belong to inactive results. Inconclusive results are not listed. Calls of active or inactive are those of the source. Unless noted, the call rests on the fitted dose curve; in most records, active means well fitted curve in the direction sought with a large enough effect in the repeat runs; inconclusive means weak or mixed curves; inactive means no such curve, though single readings can be large; an effect the other way counts as inactive or inconclusive.

Estrogen receptor beta (Homo sapiens), sequence (Q92731 whole entry, looked up): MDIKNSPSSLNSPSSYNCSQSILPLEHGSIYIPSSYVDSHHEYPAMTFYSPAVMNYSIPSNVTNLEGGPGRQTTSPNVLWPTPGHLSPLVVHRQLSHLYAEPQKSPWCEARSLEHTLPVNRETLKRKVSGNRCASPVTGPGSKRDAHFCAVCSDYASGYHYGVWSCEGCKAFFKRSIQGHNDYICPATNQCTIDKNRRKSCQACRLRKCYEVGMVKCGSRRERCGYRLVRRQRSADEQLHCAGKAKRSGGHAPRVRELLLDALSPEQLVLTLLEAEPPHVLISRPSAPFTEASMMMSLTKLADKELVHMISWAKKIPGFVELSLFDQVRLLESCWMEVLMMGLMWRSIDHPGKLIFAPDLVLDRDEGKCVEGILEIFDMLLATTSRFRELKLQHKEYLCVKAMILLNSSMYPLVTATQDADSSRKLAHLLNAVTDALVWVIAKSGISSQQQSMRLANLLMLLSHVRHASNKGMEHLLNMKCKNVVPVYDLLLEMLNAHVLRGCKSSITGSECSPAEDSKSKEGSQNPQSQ
Androgen receptor (Homo sapiens), sequence (P10275 whole entry, looked up): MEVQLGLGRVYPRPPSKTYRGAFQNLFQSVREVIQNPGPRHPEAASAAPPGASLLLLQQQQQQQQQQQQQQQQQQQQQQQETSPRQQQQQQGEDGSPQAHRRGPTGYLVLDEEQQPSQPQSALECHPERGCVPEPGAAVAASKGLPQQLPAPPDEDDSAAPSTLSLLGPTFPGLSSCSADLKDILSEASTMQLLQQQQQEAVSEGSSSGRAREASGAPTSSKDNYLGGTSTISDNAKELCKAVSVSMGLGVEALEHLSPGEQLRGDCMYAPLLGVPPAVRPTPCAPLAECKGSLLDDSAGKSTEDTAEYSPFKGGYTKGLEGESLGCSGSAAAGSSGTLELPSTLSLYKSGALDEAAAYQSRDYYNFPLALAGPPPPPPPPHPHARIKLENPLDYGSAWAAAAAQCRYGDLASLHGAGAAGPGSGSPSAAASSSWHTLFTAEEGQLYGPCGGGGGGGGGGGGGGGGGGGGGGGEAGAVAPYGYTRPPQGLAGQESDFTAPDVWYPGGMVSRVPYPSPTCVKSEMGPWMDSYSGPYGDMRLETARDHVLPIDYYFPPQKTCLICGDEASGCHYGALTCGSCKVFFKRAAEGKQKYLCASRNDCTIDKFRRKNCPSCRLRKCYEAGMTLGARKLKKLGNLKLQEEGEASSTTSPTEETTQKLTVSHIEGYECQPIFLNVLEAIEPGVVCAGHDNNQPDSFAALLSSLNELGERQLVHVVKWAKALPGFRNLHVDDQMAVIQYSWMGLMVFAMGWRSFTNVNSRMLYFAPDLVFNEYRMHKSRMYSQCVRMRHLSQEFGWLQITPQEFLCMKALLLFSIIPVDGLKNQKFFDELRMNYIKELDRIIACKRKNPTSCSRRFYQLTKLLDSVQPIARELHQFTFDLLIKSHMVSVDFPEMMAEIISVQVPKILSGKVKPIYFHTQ
Estrogen receptor (Homo sapiens), sequence (P03372 whole entry, looked up): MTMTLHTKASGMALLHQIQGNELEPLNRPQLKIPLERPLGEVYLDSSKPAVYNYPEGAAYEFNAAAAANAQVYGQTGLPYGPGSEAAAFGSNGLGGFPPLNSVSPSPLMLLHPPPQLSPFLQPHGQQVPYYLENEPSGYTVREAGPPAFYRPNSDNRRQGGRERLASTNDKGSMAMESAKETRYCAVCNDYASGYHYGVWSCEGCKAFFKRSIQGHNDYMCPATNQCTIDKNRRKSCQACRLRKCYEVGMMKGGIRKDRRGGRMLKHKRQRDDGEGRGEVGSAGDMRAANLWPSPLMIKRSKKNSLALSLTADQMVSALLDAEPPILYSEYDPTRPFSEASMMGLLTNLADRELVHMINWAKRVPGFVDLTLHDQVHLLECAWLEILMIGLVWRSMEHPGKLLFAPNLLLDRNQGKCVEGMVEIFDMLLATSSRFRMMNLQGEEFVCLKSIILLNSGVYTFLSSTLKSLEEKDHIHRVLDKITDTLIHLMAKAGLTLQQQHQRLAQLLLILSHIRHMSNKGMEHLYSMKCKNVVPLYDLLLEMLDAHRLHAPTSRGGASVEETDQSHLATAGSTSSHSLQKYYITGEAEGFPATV

Take `CC(C)(C)C1=CC(=O)C(C(C)(C)C)=CC1=O`: the Potency entry in assay [1], in assay [2], in assay [3], in assay [4], in assay [5] and in assay [6] was “inactive” in each case. Further, the Potency result in assay [7], in assay [9] and in assay [10] was “inactive” each time. Moreover, the compound was called inactive in [8].
Take `CSc1ccc(O)cc1C`: the Potency result in [1], in assay [11], in assay [2], in assay [3], in assay [4] and in assay [5] was “inactive” each time. Also, the Potency result in assay [7], in assay [9] and in assay [10] was “inactive” throughout. The Potency was 43.3 µM (active) in assay [6]; 27.3 µM (active) in assay [12]; 13.7 µM (active) in assay [13]; 54.5 µM (active) in [14]; 61.1 µM (active) in assay [15].
On to `Clc1nc(C(Cl)(Cl)Cl)c(Cl)c(Cl)c1Cl`, for which the Potency result in assay [11], in [2], in [16], in assay [4], in assay [6] and in assay [12] was “inactive” throughout. Further, the Potency result in assay [7] is “inactive”. Besides, the Potency in assay [3] is 30.6 µM (active); in assay [9], 21.7 µM (active).
Turning to `CCCCCCCCCC(=O)NO`, the Potency result in [17] is “inactive”.
On the same count and under the same terms, as for `NC(=O)[C@H]1O[C@@H](O)[C@H](O)[C@@H](O)[C@@H]1O`, the entry is “inactive”.
`CCn1c2ccccc2c2ccccc21`: the Potency entry in assay [1], in [2], in assay [3], in assay [4], in [5] and in assay [6] was “inactive” each time. In addition, the Potency result in assay [12], in [7], in [13], in assay [9], in [15] and in [10] was “inactive” throughout.
`COc1cc2c(cc1O)CCN[C@]21CS[C@@H]2c3c(OC(C)=O)c(C)c4c(c3[C@H](COC1=O)N1[C@@H]2[C@H]2c3c(cc(C)c(OC)c3O)C[C@@H]([C@@H]1O)N2C)OCO4`: the Potency result in assay [17] was “inactive”.
Regarding `c1ccc(C[P+](c2ccccc2)(c2ccccc2)c2ccccc2)cc1`, the Potency result in assay [1], in [11], in assay [2], in assay [4], in [5] and in [7] was “inactive” throughout. The Potency in assay [3] is 10.9 µM (active); in assay [18], 1.22 µM (active); in assay [13], 5.45 µM (active); in assay [9] it was 2.73 µM (active).
In the case of `O=C(Cn1cnnn1)N[C@@H]1C(=O)N2C(C(=O)O)=C(CSc3nncs3)CS[C@H]12`, the Potency entry in assay [17] is “inactive”.
On to `CCN(CC)c1ccc(C=O)cc1`, for which the Potency result in assay [1], in assay [2], in assay [3], in assay [18], in [4] and in assay [5] was “inactive” in each case. The Potency result in [6], in [12], in [7], in assay [13] and in assay [14] was “inactive” in each case. Moreover, the compound was called inactive in assay [8]. The Potency in [10] was 34.4 µM (active).
Regarding `c1ccc(-c2ccc(C(c3ccccc3)n3ccnc3)cc2)cc1` (configuration not stated), the Potency result in assay [1], in [2], in assay [16], in assay [3], in [17] and in assay [4] was “inactive” throughout. Besides, the Potency result in assay [5], in assay [6], in [12], in assay [7] and in assay [9] was “inactive” each time.
As to `CC(C)(C)c1ccc(OC2CCCCC2O)cc1` (configuration not stated), the Potency result in [11], in assay [2], in assay [16], in assay [3], in assay [4] and in [5] was “inactive” throughout. In addition, the Potency result in [6], in assay [7] and in assay [10] was “inactive” each time. Further, the Potency in assay [19] was 61.1 µM (active); in assay [13], 38.6 µM (active). Also, in assay [8], the outcome was inactive.
As for `CN[C@@H]1[C@@H](O[C@H]2O[C@H](CO)[C@@H](N)[C@H](O)[C@H]2O)O[C@H]2C[C@@H](N)[C@@H](O[C@H]3[C@H](O)[C@@H](O)[C@H](N)C[C@@H]3N)O[C@@H]2[C@@H]1O`, in assay [17], the Potency entry was “inactive”.
For `Nc1ccc(N)c([N+](=O)[O-])c1`, the Potency in assay [6] is 27.3 µM (active); in [12], 21.7 µM (active); in assay [13], 8.63 µM (active); in assay [9], 54.5 µM (active).
As to `CS(=O)(=O)c1ccc([C@@H](CC2CCCC2)C(=O)Nc2cnccn2)cc1Cl`, in assay [6], the Potency was 21.7 µM (active).
Take `O=C1Cc2ccccc2C1`: the Potency result in assay [13] is “inactive”.
